Assay results from PubChem BioAssay (Tox21).
Results filed as inconclusive are left out. Calls of active or inactive are those of the source. Unless noted, calls follow the shape of the dose curve; as a rule, active = well fitted curve in the direction sought with a large enough effect in the repeat runs; inconclusive = weak or mixed curves; inactive = no such curve, though single readings can be large; an effect the other way counts as inactive or inconclusive. Positions of bridges follow the written chain, without caps; N, C: chain ends. Non-standard residues stand in square brackets, D forms with d. Residues, ends and D or L forms follow the SMILES beside them. hArg = N=C(N)NCCCC[C@H](N)C(=O)O; Mpa = O=C(O)CCS

Key:
[1] = qHTS assay to identify small molecule antagonists of the thyroid receptor (TR) signaling pathway - cell viability counter screen (AID 743064); also: nearly all actives have a fitted effect of over 50% in size
Summary of the method: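 GH3.TRE-Luc rat pituitary cells dosed after 4 hr plating, co-stimulated with T3 at 1 nM final, incubated 23.5 h at 37 C. Viability measured in the same wells by CellTiter-Fluor fluorescence after 30 min further at 37 C.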

[2] = qHTS assay to identify small molecule antagonists of the thyroid receptor (TR) signaling pathway (AID 743065); also: series mostly up to about 70 µM; nearly all actives have a fitted effect of over 55% in size
Summary of the method: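 Antagonism measured as loss of luciferase signal in GH3 cells stably carrying a TRE-luciferase reporter, co-treated with compound and T3 (1 nM final) for 23.5 h at 37 C. Viability was read in the same well by CellTiter-Fluor.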

[3] = tested on: thyroid hormone receptor (rat, GH3 cells); experiment: qHTS assay to identify small molecule agonists of the thyroid receptor (TR) signaling pathway (AID 743066; calls by dose curve)
[4] = molecular target: Estrogen receptor (Homo sapiens) (UniProt P03372); experiment: qHTS assay to identify small molecule antagonists of the estrogen receptor alpha (ER-alpha) signaling pathway (AID 743069; active = well fitted curve in the direction sought with a large enough effect in the signal ratio in the repeat runs, not every such curve was filed as active; the % refers to the signal ratio)
Estrogen receptor (Homo sapiens), sequence (P03372 whole entry, looked up): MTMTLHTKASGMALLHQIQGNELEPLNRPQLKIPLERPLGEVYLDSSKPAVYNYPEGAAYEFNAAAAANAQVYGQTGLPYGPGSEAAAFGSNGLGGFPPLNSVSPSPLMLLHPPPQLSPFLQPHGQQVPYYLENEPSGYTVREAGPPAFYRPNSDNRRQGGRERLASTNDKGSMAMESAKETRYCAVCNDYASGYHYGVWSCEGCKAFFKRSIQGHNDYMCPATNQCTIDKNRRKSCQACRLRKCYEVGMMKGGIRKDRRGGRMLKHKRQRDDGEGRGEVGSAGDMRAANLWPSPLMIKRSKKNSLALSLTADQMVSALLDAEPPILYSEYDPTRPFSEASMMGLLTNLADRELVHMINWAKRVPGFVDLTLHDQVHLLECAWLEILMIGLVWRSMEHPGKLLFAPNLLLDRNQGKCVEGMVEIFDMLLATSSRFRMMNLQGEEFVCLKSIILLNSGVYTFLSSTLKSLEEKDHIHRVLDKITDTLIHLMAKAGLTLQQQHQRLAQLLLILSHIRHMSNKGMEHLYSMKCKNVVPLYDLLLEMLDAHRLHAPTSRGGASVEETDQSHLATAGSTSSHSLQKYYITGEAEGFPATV
Summary of the method: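 ER-alpha-UAS-bla GripTite HEK293 line; 2% charcoal-stripped FBS overnight; plated, 4 hr 37C/5% CO2; cpd in DMSO + 17beta-estradiol, 18 hr 37C; LiveBLAzer B/G FRET substrate 2 hr RT; fluorescence intensity.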

[5] = qHTS assay to identify small molecule antagonists of the estrogen receptor alpha (ER-alpha) signaling pathway - cell viability counter screen (AID 743074; calls by dose curve;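 also: HEK293 cells carrying ER-alpha-UAS-bla reporter stimulated with 17beta-estradiol; nearly all actives have a fitted effect of over 45% in size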)
[6] = molecular target: Estrogen receptor (Homo sapiens) (UniProt P03372); experiment: qHTS assay to identify small molecule agonists of the estrogen receptor alpha (ER-alpha) signaling pathway (AID 743075; calls by dose curve;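 also: HEK293 GripTite cells with ER-alpha and UAS-driven beta-lactamase reporter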)
[7] = molecular target: Estrogen receptor (Homo sapiens) (UniProt P03372); experiment: qHTS assay to identify small molecule agonists of the estrogen receptor alpha (ER-alpha) signaling pathway using the BG1 cell line (AID 743079); also: nearly all actives have a fitted effect of over 20% in size; also: potency is read from the fitted curve at half-maximal effect
[8] = qHTS assay to identify small molecule antagonists of the estrogen receptor alpha (ER-alpha) signaling pathway using the BG1 cell line (AID 743080; calls by dose curve;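 also: BG1 cells stimulated with 17beta-estradiol alongside compound; series mostly up to about 70 µM; nearly all actives have a fitted effect of over 25% in size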)
Summary of the method: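 Quantitative HTS on the Tox21 10K library: BG1 cells with endogenous ER-alpha and ERE-luciferase reporter, 17beta-estradiol stimulation, 21.5 h compound exposure, luminescence endpoint with parallel fluorescence cytotoxicity counter-read.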

[9] = qHTS assay to identify small molecule antagonists of the estrogen receptor alpha (ER-alpha) signaling pathway using the BG1 cell line - cell viability counter screen (AID 743081);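 also: compound given together with 17beta-estradiol as the ER stimulus; series mostly up to about 70 µM; nearly all actives have a fitted effect of over 45% in size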
Aromatase (Homo sapiens) = Aromatase (Homo sapiens) (UniProt P11511); experiment: qHTS assay to identify aromatase inhibitors (AID 743083); also: series mostly up to about 70 µM; nearly all actives have a fitted effect of over 55% in size
Aromatase (Homo sapiens), sequence (P11511 whole entry, looked up): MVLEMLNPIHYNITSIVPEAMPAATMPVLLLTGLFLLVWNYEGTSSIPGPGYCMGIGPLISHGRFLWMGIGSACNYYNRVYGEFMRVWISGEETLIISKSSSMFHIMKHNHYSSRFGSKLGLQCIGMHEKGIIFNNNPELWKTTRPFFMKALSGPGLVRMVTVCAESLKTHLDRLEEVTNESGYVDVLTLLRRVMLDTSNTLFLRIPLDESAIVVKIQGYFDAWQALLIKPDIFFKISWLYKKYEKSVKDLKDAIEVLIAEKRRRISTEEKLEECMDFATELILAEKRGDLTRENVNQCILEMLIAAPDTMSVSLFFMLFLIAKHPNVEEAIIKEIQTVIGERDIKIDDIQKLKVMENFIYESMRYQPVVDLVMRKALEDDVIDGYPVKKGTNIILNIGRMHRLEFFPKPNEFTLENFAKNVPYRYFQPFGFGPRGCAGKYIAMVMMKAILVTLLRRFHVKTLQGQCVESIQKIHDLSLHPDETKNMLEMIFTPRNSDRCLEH

[10] = qHTS assay to identify aromatase inhibitors - cell viability counter screen (AID 743084);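 also: cells stimulated with testosterone during compound exposure; nearly all actives have a fitted effect of over 55% in size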
[11] = qHTS assay to identify small molecule that activate the aryl hydrocarbon receptor (AhR) signaling pathway - cell viability counter screen (AID 743086);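 also: HepG2 liver cells carrying the AhR DRE luciferase reporter; series mostly up to about 70 µM; nearly all actives have a fitted effect of over 45% in size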
Summary of the method: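 Cytotoxicity counter screen: CellTiter-Fluor signal (30 min, 37 C) in 4000 HepG2 cells/well carrying the DRE-luciferase reporter, following 24 h compound exposure at 37 C.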

[12] = molecular target: Peroxisome proliferator-activated receptor gamma (Homo sapiens) (UniProt P37231); experiment: qHTS assay to identify small molecule agonists of the peroxisome proliferator-activated receptor gamma (PPARg) signaling pathway (AID 743094; active = well fitted activation curve with a large enough effect in the signal ratio in the repeat runs, not every such curve was filed as active; the % refers to the signal ratio)
Peroxisome proliferator-activated receptor gamma (Homo sapiens), sequence (P37231 whole entry, looked up): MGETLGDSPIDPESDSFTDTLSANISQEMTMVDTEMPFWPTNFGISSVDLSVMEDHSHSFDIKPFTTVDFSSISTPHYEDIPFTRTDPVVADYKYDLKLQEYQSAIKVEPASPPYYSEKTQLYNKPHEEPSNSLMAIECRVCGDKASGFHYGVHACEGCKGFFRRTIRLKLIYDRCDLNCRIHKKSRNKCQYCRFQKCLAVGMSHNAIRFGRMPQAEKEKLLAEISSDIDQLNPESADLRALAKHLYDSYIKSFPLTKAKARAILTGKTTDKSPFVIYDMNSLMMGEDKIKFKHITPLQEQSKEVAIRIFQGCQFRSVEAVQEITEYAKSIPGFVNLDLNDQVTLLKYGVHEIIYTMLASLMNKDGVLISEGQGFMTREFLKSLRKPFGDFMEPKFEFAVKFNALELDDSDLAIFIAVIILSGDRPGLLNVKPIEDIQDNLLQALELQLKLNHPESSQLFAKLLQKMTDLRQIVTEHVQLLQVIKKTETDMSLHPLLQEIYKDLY
Summary of the method: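 Quantitative HTS agonist mode: stable HEK293H line with UAS-beta-lactamase reporter under PPARg control, 17 h compound exposure at 37C, fluorescence after 1 h FRET substrate loading at room temperature.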

[13] = qHTS assay to identify small molecule antagonists of the peroxisome proliferator-activated receptor gamma (PPARg) signaling pathway - cell viability counter screen (AID 743194); also: nearly all actives have a fitted effect of over 55% in size
Summary of the method: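 Viability was measured as CellTiter-Glo luminescence in GeneBLAzer PPARg UAS-bla HEK293H cells. These cells had been exposed 17 h at 37 C to compounds together with rosiglitazone at 50 nM final, with the beta-lactamase readout taken in the same wells.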

[14] = qHTS assay for small molecule agonists of the antioxidant response element (ARE) signaling pathway - cell viability counter screen (AID 743203; calls by dose curve; also: nearly all actives have a fitted effect of over 55% in size)
Summary of the method: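 Seeded at 2,000 cells/well, ARE-bla HepG2 cells were incubated 5 hrs before compound addition. After 16 hrs of treatment at 37C with 5% CO2, CellTiter-Glo reagent was added and luminescence read 30 min later.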

[15] = qHTS assay for small molecule activators of the heat shock response signaling pathway - cell viability counter screen (AID 743209); also: nearly all actives have a fitted effect of over 50% in size
Summary of the method: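 First, HSE-bla HeLa cells were seeded at 1500 cells/well and kept overnight at 37 C. Next, compounds were pinned in and incubated 5 h. After the FRET substrate step, CellTiter-Glo was added and luminescence read 30 min later.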

[16] = qHTS assay for small molecule activators of the heat shock response signaling pathway (AID 743210; active = well fitted activation curve with a large enough effect in the signal ratio in the repeat runs, with a control signal flat, not every such curve was filed as active; the % refers to the signal ratio;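 also: HeLa cells with beta-lactamase reporter driven by heat shock elements; series mostly up to about 63 µM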)
Summary of the method: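 HeLa HSE-bla cells, overnight plating; cpd in DMSO 5 h, 37 C; LiveBLAzer B/G FRET substrate 2.5 h RT; fluorescence intensity read.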

[17] = molecular target: Aryl hydrocarbon receptor (Homo sapiens) (UniProt P35869); experiment: qHTS assay to identify small molecule that activate the aryl hydrocarbon receptor (AhR) signaling pathway (AID 743085);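 also: HG2L7.5c1 human HepG2 liver cells with stably integrated DRE-driven firefly reporter; series mostly up to about 70 µM; nearly all actives have a fitted effect of over 15% in size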
Aryl hydrocarbon receptor (Homo sapiens), sequence (P35869 whole entry, looked up): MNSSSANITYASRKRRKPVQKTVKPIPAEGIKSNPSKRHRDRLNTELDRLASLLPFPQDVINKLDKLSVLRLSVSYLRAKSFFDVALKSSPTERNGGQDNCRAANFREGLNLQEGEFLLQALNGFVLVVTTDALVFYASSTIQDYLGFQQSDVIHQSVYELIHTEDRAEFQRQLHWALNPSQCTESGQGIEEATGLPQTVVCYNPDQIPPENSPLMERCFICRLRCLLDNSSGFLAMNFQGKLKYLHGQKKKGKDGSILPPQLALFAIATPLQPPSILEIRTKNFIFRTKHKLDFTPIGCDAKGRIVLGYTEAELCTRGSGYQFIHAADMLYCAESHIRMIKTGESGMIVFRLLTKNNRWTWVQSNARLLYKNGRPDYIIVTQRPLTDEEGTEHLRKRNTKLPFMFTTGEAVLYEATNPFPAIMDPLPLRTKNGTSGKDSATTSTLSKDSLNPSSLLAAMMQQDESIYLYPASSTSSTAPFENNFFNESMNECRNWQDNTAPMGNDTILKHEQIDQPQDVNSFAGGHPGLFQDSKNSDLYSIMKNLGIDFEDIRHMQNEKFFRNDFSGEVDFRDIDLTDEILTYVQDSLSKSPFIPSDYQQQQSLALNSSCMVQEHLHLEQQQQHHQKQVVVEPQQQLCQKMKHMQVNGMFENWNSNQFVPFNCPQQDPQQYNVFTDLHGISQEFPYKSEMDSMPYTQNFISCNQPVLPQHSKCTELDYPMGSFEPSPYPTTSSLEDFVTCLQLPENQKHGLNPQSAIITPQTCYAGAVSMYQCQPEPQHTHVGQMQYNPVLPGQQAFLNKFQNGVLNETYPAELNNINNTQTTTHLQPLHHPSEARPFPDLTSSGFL
Summary of the method: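 HepG2 cells stably carrying a 20-DRE firefly luciferase reporter (HG2L7.5c1) treated with compound for 24 hr at 37C. Luciferase read by ONE-Glo luminescence, with CellTiter-Fluor viability read first.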

[18] = molecular target: Peroxisome proliferator-activated receptor gamma (Homo sapiens) (UniProt P37231); experiment: qHTS assay to identify small molecule antagonists of the peroxisome proliferator-activated receptor gamma (PPARg) signaling pathway (AID 743191; calls by dose curve; also: series mostly up to about 63 µM; nearly all actives have a fitted effect of over 30% in size)
Summary of the method: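 Beta-lactamase reporter under UAS control in HEK293H PPARg-bla cells; compound treatment 17 h at 37C. Read-out: fluorescence intensity after 1 h room-temperature incubation with LiveBLAzer B/G FRET substrate.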

[19] = qHTS assay for small molecule agonists of the antioxidant response element (ARE) signaling pathway (AID 743202; active = well fitted activation curve with a large enough effect in the signal ratio in the repeat runs, not every such curve was filed as active; the % refers to the signal ratio)
Summary of the method: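 Quantitative high-throughput format in HepG2 cells bearing an integrated ARE-beta-lactamase reporter. Compound exposure lasted 16 h at 37 C, and fluorescence was read 2 h after adding LiveBLAzer B/G substrate at room temperature.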

Measured: Potency

CCCCCc1cccc(=O)o1
not listed: [17] | [18] | [19]
inactive: all other assays above

NC(=O)[C@@H]1CSSCCC(=O)N[C@@H](CCCCN=C(N)N)C(=O)NCC(=O)N[C@@H](CC(=O)O)C(=O)N[C@@H](Cc2c[nH]c3ccccc23)C(=O)N2CCC[C@H]2C(=O)N1 ([Mpa][hArg]GDWPC-NH2; disulfide 1-7)
not listed: [6] | [7]
inactive: all other assays above

O=C=NCC1CCCC(CN=C=O)C1 (configuration not stated)
not listed: [4] | [19]
inactive: all other assays above

CC1CCc2c(N3CCC(O)CC3)c(F)cc3c(=O)c(C(=O)O)cn1c23 (configuration not stated)
not listed: [4] | [15] | [18] | [19]
inactive: all other assays above

CC1OCCC1=O (configuration not stated)
not listed: [4] | [12] | [18]
inactive: all other assays above

CCC(C)C(C)=O (configuration not stated)
active: [7] 67 µM
not listed: [4] | [12]
inactive: all other assays above

CO[C@@]1(NC(=O)Cc2cccs2)C(=O)N2C(C(=O)O)=C(COC(N)=O)CS[C@@H]21
not listed: [4] | [15]
inactive: all other assays above

CC(C)Nc1ccccc1
not listed: [4] | [17]
inactive: all other assays above

CC1CC(=O)CC(C)(C)C1 (configuration not stated)
not listed: [4] | [12] | [18]
inactive: all other assays above

Cc1c(C(=O)c2c[nH]n(C)c2=O)ccc(S(C)(=O)=O)c1C1=NOCC1
not listed: [4]
inactive: all other assays above

CCC/C=C(\C=O)CC
not listed: [4] | [12] | [17] | [18]
inactive: all other assays above

CCCCCCCCCCCCCCC(=O)NC(CO)CCCCCCCCCCCCCC (configuration not stated)
not listed: [4] | [12]
inactive: all other assays above

O=C1CCCCO1
not listed: [4] | [18]
inactive: all other assays above

CC(=O)OC1CCCCC1C(C)(C)C (configuration not stated)
not listed: [4] | [19]
inactive: all other assays above

COc1ccc2c(c1)c1c3n2CCN(C)C3=NCC1
not listed: [4] | [13] | [15] | [17]
inactive: all other assays above
